# Screening data as filed in PubChem.
# Shn3 3UTR inh: reduction of Shn3 3'UTR firefly luciferase signal, primary screen, Schnurri-3 inhibitor project, cell-based, Clone20 osteoblasts, set 2 | Clone20 osteoblast Shn3 3'UTR firefly luciferase, 24 h | inhibition, % at 12.5 µM | hit rate 0.52% among 360,000;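 active = mean inhibition of at least 75% with every replicate also reaching 75%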;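 note: 0% = median of neutral control wells and 100% = pilot-screen positive control compound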
# TRPM1 prom inh: inhibitors of MITF-dependent TRPM1 promoter reporter, primary screen, cell-based, SK-MEL-5, single point, luciferase. SK-MEL-5 TRPM1 promoter luciferase, 24 h. inhibition, % at 12.5 µM. hit rate 0.83% among 330,000;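 active = mean inhibition across replicates of 60% or more, whatever share of single replicates reaches that level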
# CF NFkB block: inhibitors of PAF-induced NF-kB signaling, primary screen, cell-based, GFP fluorescence, uHTS. KKLEB NF-kB-GFP reporter, GFP fluorescence overnight. hit rate 0.86% among 360,000. AID 588850, 2011. inhibition, % at 5 µM;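 active = at least 50% inhibition at 5 µM, scaled per plate between neutral and stimulator controls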;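 note: PAF is a Pseudomonas aeruginosa culture filtrate used as stimulus; plate controls were PAF-stimulated DMSO wells for no effect and unstimulated DMSO wells for full effect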
# Peg3 prom inh: Peg3 promoter-driven luciferase inhibitors, primary screen, cell-based, HeLa, luciferase luminescence. inhibition, % at 20 µM. HeLa PEG-Prom luciferase reporter, overnight. hit rate 1.7% among 360,000;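 active = inhibition of at least 50% at 20 µM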
# KKLEB cytotox: cytotoxicity in KKLEB CF airway cells, primary screen, cytotoxicity control for CF NF-kB inhibitor project, cell-based, uHTS, fluorescence assay plates. KKLEB CF airway cells viability, ATPlite luminescence, overnight; stronger effect = lower value; cells stimulated with P. aeruginosa culture filtrate. activity change (cytotoxicity), % at 5 µM. hit rate 0.36% among 360,000. AID 602141, 2011;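 active = corrected activity change at or below -50% at 5 µM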
# EBV LMP1 NFkB: EBV LMP1-driven NF-kappaB luciferase reporter inhibitors, primary screen, cell-based, luminescence, single point | LMP1-induced NF-kappaB luciferase reporter cells | inhibition, % at 12.5 µM | hit rate 0.69% among 350,000; in the data active = inhibition above about 41%;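 note: 0% = neutral control wells and 100% = reference inhibitor control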
# The depositor's hits bear a star; ? = inconclusive; . = no result shown; ! = not confirmed by another sample. A selection: hits, their analogues and other compounds. The true share with any hit is near 2.9%.
SMILES,Shn3 3UTR inh,TRPM1 prom inh,CF NFkB block,Peg3 prom inh,KKLEB cytotox,EBV LMP1 NFkB
COc1ccc([C@H]2N[C@]3(CCCN(Cc4ccc(C(F)(F)F)cc4)C3=O)[C@H]3C(=O)N(C)C(=O)[C@@H]23)cc1,-5,.,-5,-9,14,2
COc1ccc(NC(=O)C2CCN(S(=O)(=O)c3ccc4c(c3)NC(=O)C(C)S4)CC2)cc1 (stereo not drawn),71,12,-3,12,0,4
O=C(Nc1cc(S(=O)(=O)N2CCCCC2)ccc1O)c1ccccc1NS(=O)(=O)c1ccc(F)cc1,17,5,10,19,-1,-8
c1ccc(-c2csc3ncnc(NCc4ccccn4)c23)cc1,75,33,22,39,-14,19
COc1ccc(S(=O)(=O)c2cnc3ccccc3n2)cc1,31,10,16,22,0,2
Cc1cccc(C)c1OCC(O)CN1CCC(CN2C(=O)c3cccc4cccc(c34)C2=O)CC1 (stereo not drawn),6,14,-11,55*,-13,-31
NC(=O)c1ncn([C@@H]2O[C@H](CNCc3cc(Cl)ccc3OCc3ccc(Cl)cc3)[C@@H](O)[C@H]2O)n1,-8,0,-2,-20,-5,-5
CC(C)CNC(=O)c1cccc2c(-c3cccc(C(N)=O)c3)coc12,-6,.,-1,-97,10,.
COc1ccc(C[C@@H]2CN3C(=NC[C@@H]3Cc3ccc(O)cc3)N2C[C@H](C)NC(=O)CCC2CCCCC2)cc1,-6,-17,0,68*,-19,-3
COc1ccc(Cl)cc1Cn1c(C)c(C(=O)NCc2ccc3c(c2)OCCO3)sc1=O,6,.,8,24,5,.
C/C(=N\NC(=O)c1c[nH]c2ccccc12)c1ccccn1,69,-9,-13,-80,-3,14
CN(CC(=O)Nc1cccnc1)S(=O)(=O)c1ccc(Br)cc1,0,2,-15,18,-10,50*
O=C(Nc1ccc(S(=O)(=O)N2CCCC2)cc1)C1CC(=O)N(CCc2ccc(F)cc2)C1 (stereo not drawn),11,-4,5,9,-9,-1
COc1ccc(NC(=O)c2ccccc2F)cc1Cl,-78,-57,4,-284,-22,-32
COc1ccc(C(C)=O)cc1Cn1c(C)c(C(=O)NC2CC2)sc1=O,-8,.,8,-5,-6,.
O=C(Nc1cc(S(=O)(=O)N2CCCCC2)ccc1Cl)c1ccccc1NS(=O)(=O)c1ccc(F)cc1,71,15,66*,53*,-43,28
CC(C)c1nnc(NC(=O)c2nc(S(=O)(=O)Cc3ccc(F)cc3)ncc2Cl)s1,98*,75*,89*,106*,-101*,85*
Clc1ccc(Nc2ncnc3ccc(Br)cc23)cc1,44,19,73*,16,-10,36
Cc1cccc(C)c1NC(=O)CSc1nc(C)c(CC(=O)c2ccc(Br)cc2)c(C)c1C#N,1,40,2,60*,-2,4
O=C(/C(N=Nc1cccc([N+](=O)[O-])c1)=C(/O)c1ccc(Br)cc1)C(F)(F)F,61,.,51*,-29,-58*,.
Cc1ccnc2c1ccc1cccnc12,92*,79*,3,24,2,80*
COC(=O)C1CC2=C(CCC2=O)N(c2ccccc2)C1=O (stereo not drawn),-12,-4,2,-1,2,-3
Cc1cc(C)n(CCNC(=O)[C@H]2O[C@@H](n3ccc(N)nc3=O)[C@H](O)[C@@H]2O)n1,9,.,5,7,-23,.
CC1=C(C(=O)N2CCOCC2)CC(CC(=O)NCc2cccc3ccccc23)C(=O)N1Cc1ccc(C(C)(C)C)cc1 (stereo not drawn),13,.,-40,8,-4,.
CCc1ccc(C(O)c2ncc(-c3ccccc3OC)[nH]2)cc1 (stereo not drawn),43,.,-44,-1,6,.
SMILES,Shn3 3UTR inh,TRPM1 prom inh,CF NFkB block,Peg3 prom inh,KKLEB cytotox,EBV LMP1 NFkB
COc1cc(OC)c(N(C)S(=O)(=O)c2cccc(C(=O)Nc3nccs3)c2)cc1Cl,31,1,-14,51*,12,-10
CC1=C/C(=N\OS(=O)(=O)c2ccccc2)C(C(C)C)=CC1=O,68,10,4,96*,10,6
N=c1c(-c2nc3ccccc3[nH]2)cc(C(=O)c2cccs2)nn1-c1ccccc1,-14,7,-2,6,4,42*
C#CCOCCOCCOCCNc1nc(N2CCN(C(=O)CCCCCCCCCCNC(=O)[C@H]([C@@H](C)CC)n3cc(CCCCN=C(N)N)nn3)CC2)nc(N2CCN(C(=O)CCCCCCCCCCNC(=O)[C@H](CO)n3cc(CCCCCN)nn3)CC2)n1,29,85*,8,28,10,3
COc1ccccc1-c1cccc(-c2nc(C(=O)N3CCCCC3)cc3c2[C@@H](CCO)N(S(=O)C(C)(C)C)C3)c1 (stereo partly drawn),6,.,-24,-2,-4,.
O=C(c1cccs1)N1CCCC1,-7,3,4,18,9,-2
CNC(=O)C[C@H]1C(=O)N(CCc2ccccc2)C[C@@H]1Cc1ccccc1,-4,.,1,-14,12,-12
O=C(NCC1CCN(Cc2ccc(Cl)cc2)CC1)C1CCCN(c2ncnc3c2nc2n3CCCCC2)C1 (stereo not drawn),26,27,9,51*,-2,21
CC1=C(C(=O)N(C(C)C)C(C)C)CC(CC(=O)NCCN2CCOCC2)C(=O)N1CCC1=CCCCC1 (stereo not drawn),10,.,6,-8,-13,.
CCCCN1C(=O)C(CC(=O)NCc2cccc3ccccc23)CC(C(=O)N2CCOCC2)=C1C (stereo not drawn),-4,.,-13,10,-3,6
CC(=NNC(=S)N1CCCCC1)c1ccccn1,?,.,-18,-14,-4,57*
CN(C)c1nc(N)nc(CSc2nnnn2-c2ccc(Cl)cc2)n1,-4,.,1,12,3,.
Cc1cn([C@H]2C[C@H](O)[C@@H](/C=C/C(=O)N3CCN(Cc4ccc(F)cc4)CC3)O2)c(=O)[nH]c1=O,-4,.,-7,-10,5,.
Cc1ccsc1-c1nc(CSCC(=O)N2CCN(c3ccccc3)CC2)c(C)o1,10,13,-11,9,4,81*
COc1cc(C(C(=O)NC2CCCC2)N(Cc2ccco2)C(=O)c2snc(C(N)=O)c2N)cc(OC)c1OC (stereo not drawn),-3,2,-9,-2,0,-8
COc1ccc(F)cc1-c1cc(C(=O)N2CCc3ccccc3C2)[nH]n1,-16,.,-22,-54,14,.
C[C@@H](CO)NC(=O)c1[nH]cnc1C(=O)Nc1cccc(Cl)c1,-11,.,13,3,1,4
Cc1ccnc2c1ccc1c(C)ccnc12,90*,77*,22,-8,-9,84*
